Data from PubChem BioAssay (NCI).
The panel holds about 83,000 compounds, 20% with a hit somewhere; the sample as a whole holds those more often.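 Single-dose data. Exposure time 48 hours. Values below 10 considered active.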 Unmarked numbers belong to inactive results. Activity calls are given as the source filed them.

Key:
Assay in all cases: NCI-60 one-dose screen, 48 h (100 = growth as untreated, 0 = no growth, -100 = all killed)
Conditions in all cases: 10 µM unless noted
[1] = test system: SR leukemia
[2] = test system: RPMI-8226 leukemia
[3] = test system: OVCAR-8 ovarian
[4] = test system: OVCAR-4 ovarian
[5] = test system: SK-OV-3 ovarian
[6] = test system: IGROV1 ovarian
[7] = test system: OVCAR-3 ovarian
[8] = test system: HS 578T breast
[9] = test system: NCI/ADR-RES ovarian
[10] = test system: OVCAR-5 ovarian

| SMILES | growth [1] | growth [2] | growth [3] | growth [4] | growth [5] | growth [6] | growth [7] | growth [8] | growth [9] | growth [10] [%] |
| --- | --- | --- | --- | --- | --- | --- | --- | --- | --- | --- |
| CC1CN=C(c2cccc(-c3ccc(-c4ccccc4)o3)c2)N1 (stereo unspecified) | -9.42% (active) | -26.3% (active) | 33.7% | 43.1% | 18.4% | 31% | 10.6% | 17.4% | 28.3% | – |
| C#CCOc1ccc2ncnc(Nc3cccc(NC(=O)CCl)c3)c2c1 | 30.3% | 64.2% | 54.6% | 82.7% | 113% | -37.7% (active) | 51.3% | 90.5% | 90.8% | – |
| COC(c1ccc2ccccc2c1)C(C)C(F)F (stereo unspecified) | 92% | 98.8% | 99.4% | 109% | 87.5% | 100% | 114% | 116% | 107% | – |
| COc1ccc(C/C(C)=C(/c2ccc(OCCN3CCCCCC3)cc2)c2ccc(OC(=O)NCc3ccccc3)cc2)cc1 | -43.2% (active) | 52.8% | 92.4% | 76% | 95.3% | 93% | 75.1% | 75% | 86.8% | – |
| Cc1cccc(-n2c(C)nc3ccc(N4CCCNC4=O)cc3c2=O)c1 | 98% | 104% | 99.5% | 99.3% | 114% | 111% | 107% | 111% | 103% | – |
| CCCCCCCCCCCCCCCCCCOc1ccccc1CC(=O)OCC[N+]1(C)CCOCC1 | 50.7% | 59.7% | 41% | 60.5% | 100% | -9.88% (active) | 65.4% | 55.1% | 104% | – |
| COc1ccc2[nH]cc(-c3nc(-c4cn(C)c5ccncc45)cs3)c2c1 | -11.2% (active) | -40.3% (active) | -9.37% (active) | 24.1% | 112% | – | 117% | 101% | 62.1% | 103 |
| Nc1nc(C(=O)N/N=C/c2ccc(N3CCOCC3)cc2)nn1-c1ccc(S(N)(=O)=O)cc1 | 104% | 102% | 101% | 99.7% | 111% | 94% | 104% | 104% | 102% | – |
| O=C(O)C1CN(c2cccc(Cl)c2)N(c2cccc(Cl)c2)C1=O (stereo unspecified) | 85% | 107% | 93.2% | 96% | 88.9% | 89.8% | 87.1% | 91% | 93.9% | – |
| CC1(C)CCC(S(=O)(=O)c2ccc3c(c2)/C(=N\O)c2cc(S(=O)(=O)N4CCN(c5ccc(F)cc5O)CC4)ccc2-3)CC1 | -48.5% (active) | -45.9% (active) | -71.7% (active) | -94% (active) | -98.5% (active) | -38.4% (active) | -83.4% (active) | -54.1% (active) | -3.41% (active) | – |
| COc1ncc2cc1NS(=O)(=O)c1cccc(c1)C(=O)NCC1=CC=C(S1)c1ncnc3c1SC2=C3C | -3.91% (active) | -31.3% (active) | 20.6% | -24.1% (active) | 5.33% (active) | -24.5% (active) | -73.1% (active) | 12.7% | 10.6% | – |
| CCN=C1C=CC(=C(c2ccc(N(C)C)cc2)c2ccc(N(C)C)cc2)c2ccccc21 | 3.56% (active) | -22.9% (active) | -8.37% (active) | 16.3% | -35.2% (active) | -7.04% (active) | -60.9% (active) | -29.8% (active) | 12.3% | – |
| CCNC(=O)Oc1ccc(/C(=C(/C)Cc2ccc(OC)cc2)c2ccc(OCCN3CCCC3)cc2)cc1 | 6.92% (active) | 44% | 89.8% | 74.1% | 88% | 88% | 77.5% | 70.9% | 85.9% | – |
| CCCCNC1=C(OCC)C(=O)c2ccccc2C1=O | 112% | 88.1% | 101% | 94.3% | 119% | – | 98.3% | 84.2% | 97.3% | 150 |
